Results reported in PubChem BioAssay AID504332 (National Center for Advancing Translational Sciences (NCATS), 2011).
The whole screen tested about 350,000 compounds, of which about 31,000 (8.9%) were called active. Inconclusive results (about 15%) are left out. This is one part of a sample in which actives are shown more often than they occur. Calls follow the shape of the dose curve; as a rule, active = well fitted inhibition curve with a large enough effect; inconclusive = small, poorly fitted or top-dose-only effect; inactive = no such curve, though single readings can be large or run the other way.

Biological target: Histone-lysine N-methyltransferase EHMT2 (Homo sapiens) (UniProt Q96KQ7)
Experiment: qHTS Assay for Inhibitors of Histone Lysine Methyltransferase G9a; also: nearly all actives have a fitted effect of over 75% in size
Settings: G9a H3K9 monomethylation, AlphaScreen, 2 h; series mostly up to 59 µM; activity, negative = inhibition: at the top concentration
Summary of the method: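 Compounds were preincubated with 20 nM G9a for 15 min, after which biotinylated H3K9 peptide (500 nM) and SAM (20 uM) started a 2 h room-temperature reaction. Monomethylated product was quantified by antibody-based AlphaScreen chemiluminescence.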
% is scaled to controls: 0 for no effect and ±100 for the full control effect; potency is read from the fitted curve at half-maximal effect.

Sequence of Histone-lysine N-methyltransferase EHMT2 (Homo sapiens) (Q96KQ7 913-1193 limits assumed): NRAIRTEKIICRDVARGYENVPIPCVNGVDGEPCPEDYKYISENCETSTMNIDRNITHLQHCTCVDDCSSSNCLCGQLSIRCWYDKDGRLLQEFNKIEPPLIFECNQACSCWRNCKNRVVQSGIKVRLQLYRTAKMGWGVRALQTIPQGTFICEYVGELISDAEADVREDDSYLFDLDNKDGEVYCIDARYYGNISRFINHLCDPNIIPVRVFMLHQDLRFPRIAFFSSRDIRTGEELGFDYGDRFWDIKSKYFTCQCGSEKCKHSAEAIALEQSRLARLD

activity, negative = inhibition, inactive:
COCCNC(=O)c1ccc2c(c1)N=C(C)c1cc(C)ccc1S2 -33.8%
Cc1c(NC(=O)C(C)(C)C)cccc1-c1nc2ccccc2s1 2.75%
COc1ccc(CC(=O)N/N=C/c2cc([N+](=O)[O-])cc(Br)c2O)cc1 -16.6% [at 102 µM]
CCCOc1cccc(C(=O)Nc2cccc(NC(=O)c3ccc(C(C)(C)C)cc3)c2)c1 -0.125%
Cc1cc(-c2ccc(C)c(S(=O)(=O)N3c4ccccc4CC3C)c2)on1 (centres undefined) -1.74%
CC(OC(=O)c1cc2ccccc2o1)C(=O)Nc1ccc(N2CCOCC2)cc1 (centres undefined) -43.1% [at 12.7 µM]
CCC1CN(S(=O)(=O)c2cc(-c3cc(C)no3)ccc2C)c2cc(C)ccc2O1 (centres undefined) 6.83%
Cc1ccc(C)c(OCCC(=O)OCC(=O)NC(=O)NCc2ccccc2)c1 -14% [at 102 µM]
CCOc1cc(/C=N/NC(=O)c2cccc(S(=O)(=O)N3CCOCC3)c2)ccc1OCC(=O)N(C)C -7.27% [at 102 µM]
CC1=C(C(=O)OCc2ccc(C)cc2)C(c2ccccc2Cl)CC(=O)N1 (centres undefined) -30.3%
Cc1ccc(NC(=O)CSc2nc3c([nH]c4ccccc43)c(=O)n2-c2ccccc2)c(C)c1 11.1%
COc1ccc(C(=O)Oc2cc(/C=N/NS(=O)(=O)c3ccc(C)cc3)ccc2OC)cc1 -0.555% [at 102 µM]
Cc1ccc2c(=O)c(C(=O)c3ccc(F)cc3)cn(CC(=O)NC3CCCCC3)c2n1 -25.3%
CCC(C)N(C(=O)Cn1nc(C)c([N+](=O)[O-])c1C)C1CCS(=O)(=O)C1 (centres undefined) -29.5% [at 102 µM]
COC(=O)c1ccc(C(=O)OC)c(NC(=S)N2CCN(c3cc(Cl)ccc3C)CC2)c1 -9.2%
COc1ccc(OC)c(CCNC(=O)c2nn(C)c3c2CS(=O)(=O)c2ccccc2-3)c1 -15.2% [at 102 µM]
O=C(COC(=O)CCc1ccc(S(=O)(=O)N2CCOCC2)cc1)Nc1cccc(Cl)c1 3.71% [at 102 µM]
CC(C)(C)c1ccc(S(=O)(=O)N2CCN(C(=O)c3ccc4c(c3)C(=O)N(Cc3ccncc3)C4=O)CC2)cc1 -9.64% [at 102 µM]
COc1ccc(C2c3c(oc4ccccc4c3=O)C(=O)N2Cc2ccc3c(c2)OCO3)cc1 (centres undefined) -28.3%
Cc1ccc(OCCNC(=O)CCNS(=O)(=O)c2ccc(Br)cc2)cc1 31.4%
CC(C)Nc1nnc(SC(C)C(=O)N(C)C2CCCCC2)s1 (centres undefined) 7.92% [at 0.501 µM]
COCCCNC(=O)/C(C#N)=C/c1c(N2CCCCCC2)nc2ccccn2c1=O 7.66% [at 2.33 µM]
CC(C)(C)OC(=O)NCCCCCC(=O)N/N=C/c1coc2ccccc2c1=O -6.59% [at 102 µM]
CN1CCN(CCCCOc2cccc3ccccc23)CC1 26.3% [at 2.33 µM]
O=C(NCCc1csc(-c2ccc(C(F)(F)F)cc2)n1)C(=O)Nc1ccc(F)c(Cl)c1 12.8%
COc1ccc(C(=O)N2CCN(c3ncccn3)CC2)cc1S(=O)(=O)N1CCOCC1 10.4% [at 12.7 µM]
CCOc1ccc(-n2c(C)nc3c(cnn3-c3ccc(C)cc3)c2=O)cc1 11.5%
CC1CCCN(c2csc3ccc(F)cc3c2=O)C1 (centres undefined) -8.07%
O=C(CC1Oc2ccccc2NC1=O)NCc1ccc(F)cc1 (centres undefined) 28.9%
CCCCNC(=O)c1ccc(-n2c(=S)[nH]c3ccccc3c2=O)cc1 6.91% [at 102 µM]
Cc1oc2ccc(O)c(CN3CCOCC3)c2c1C(=O)Nc1cccc(Cl)c1C 0.579%
Cc1ccccc1Nc1nc(N)nc(CN2CCN(c3ccccn3)CC2)n1 -45.5% [at 12.7 µM]
COc1ccc(-c2cc(-c3ccc(F)cc3)nc3c2COc2ccccc2-3)cc1 21.3%
CC1(C)SC2c3ccccc3C(=O)N2[C@@H]1C(=O)NCc1ccco1 (some centres undefined) -4.15%
CCNC(=S)N1CCN(C(=O)c2ccco2)CC1 10.1%
CCCCn1c(=N)c(S(=O)(=O)c2ccccc2)cc2c(=O)n3cccc(C)c3nc21 3.44%
Cc1ccc(C)c(NC(=O)c2ccc3nccnc3c2)c1 1.62% [at 102 µM]
COc1ccc(OC)c(-c2nc(C(N)=O)c3c(n2)n(-c2ccc4c(c2)OCO4)c(=O)n3C)c1 -0.66%
O=C(Nc1nnc(-c2ccccc2F)s1)c1ccccc1F -8.05% [at 102 µM]
Cn1c(-c2ccc(C(F)(F)F)cc2)cc2onc(-c3ccccc3)c2c1=O -9.13% [at 2.33 µM]
COc1ccccc1NC(=O)c1cc(C2CC2)nc2c1c(C)nn2-c1ccc(C)cc1 3.8%
COc1cccc(Nc2nc3ccccc3c3nncn23)c1 3.66%
Cc1nc2ccccc2c(=O)n1Cc1ccc([N+](=O)[O-])cc1 -6.02% [at 102 µM]
CC(C)(O)c1ccccc1CC[C@H](SCC1(CC(=O)O)CC1)c1cccc(/C=C/c2ccc3ccc(Cl)cc3n2)c1 1.82% [at 12.7 µM]
O=C(NCc1ccc(Cl)cc1)c1ccc2c(c1)nnn2C1CCCC1 -6.56%
CCC(=O)c1ccc(OCC(=O)OCC(=O)NC2CCCCCC2)cc1 -31.4% [at 102 µM]
Cc1cc(Br)ccc1NC(=O)Cn1cnc2sc(C)c(S(=O)(=O)N3CCN(C)CC3)c2c1=O -1.64%
Cc1c(Cl)cccc1NC(=O)C1CCCN(c2ncnc3onc(C)c23)C1 (centres undefined) -4.63%
CCOC(=O)N1CCc2c(sc3c2c(=O)n(Cc2ccccc2)c(=O)n3CC(=O)Nc2cccc(C)c2)C1 16.6%
Cc1cc(C)c(SCCc2ccncc2)c(C)c1 58.4% [at 102 µM]
CCOC(=O)c1ccc(NC(=O)Cn2c(=O)n(-c3ccc(C)cc3)c(=O)c3c2cnn3C)cc1 2.42%
N#Cc1ccccc1-n1c(N)c(C(=O)N2CCCC2)sc1=S 19.8% [at 0.501 µM]
CCS(=O)(=O)C1=NSC2=NC(=O)/C(=C\c3cc(C)n(-c4cccc(OC)c4)c3C)C(=N)N21 8.92%
Cc1ccc(Cl)cc1N1CCN(C(=O)c2cccn3c(=O)c4cc(Cl)ccc4nc23)CC1 23.6%
O=C(COC(=O)c1ccc(Oc2ccccc2)cc1)Nc1nnc(-c2ccccc2)o1 17.6% [at 12.7 µM]
O=C1C(Cl)=C(N2CCOCC2)C(=O)N1c1ccccc1 3.23% [at 2.33 µM]
COc1ccccc1OCCCn1c(-c2ccc(Cl)cc2)nc2ccccc2c1=O 1.97%
CCCC(=O)Nc1cc(C(=O)NCc2ccc(OC)cc2)ccc1S(=O)(=O)c1ccc(Cl)cc1 -30.6%
COc1ccc(Cl)cc1NC(=O)CSc1nc2ccccc2c2nc(-c3ccccc3)nn12 -3.83%
O=C(NCc1cccnc1)c1cc(S(=O)(=O)N2CCOCC2)c(Cl)cc1Cl -2.17% [at 2.33 µM]
O=C(O)CCCn1cc(NC(=O)COc2cccc(Cl)c2)cn1 6.71% [at 102 µM]
Cn1c(=O)n(C)c2cc(C(=O)Nc3ccc4c(c3)OCO4)ccc21 -4.52% [at 102 µM]
COc1cccc(/C=C/C(=O)OCC(=O)N2CCCc3ccccc32)c1 23.6% [at 102 µM]
CCN(C(=O)Cc1c(C(=O)O)n(CC)c2ccccc12)c1ccccc1C 26.7% [at 0.501 µM]
O=C(NCc1ccncc1)c1cccc(NS(=O)(=O)c2ccc(F)c(F)c2)c1 -0.45%
Fc1ccc(C(Nc2ccc(Cl)c(C(F)(F)F)c2)c2nnc(-c3ccccc3)o2)cc1 (centres undefined) 31.9%
CCc1nnc(SCc2nc(-c3cccc(C)c3)oc2C)c2cc3sc(C)cc3n12 -2.67%
Cc1ccc(-n2c3nc(=O)[nH]c(=O)c-3cc3c(Cl)cccc32)cc1 0.296%
O=S(=O)(NCC1OCCc2ccccc21)c1ccccc1 (centres undefined) -24.8% [at 2.33 µM]
Fc1ccc(-c2nn(-c3ccccc3Cl)c3c2cnc2ccccc23)cc1 8%
CN(C)CCn1c2c(c(SCC(=O)Nc3ccccc3C(F)(F)F)nc1=O)CCCC2 7.38% [at 0.501 µM]
COc1ccc(-c2ocnc2C(=O)Nc2ccc3c(c2)CCC3)cc1 -7.46%
CCOc1ccc(N/C=C/C(=O)c2cc(OC)c(OC)c(OC)c2)cc1 -10.6% [at 0.501 µM]
Cc1cc(NC(=O)CC(C)C)cc(-c2nc3ncccc3o2)c1O 2.52%
Cc1cc(NS(=O)(=O)c2ccc(NC(=O)c3cccnc3)cc2)nc(C)n1 2.52% [at 102 µM]

Potency, active:
S=c1[nH]nc(-c2cccnc2)n1/N=C/C(Cl)=C\c1ccccc1 0.891 µM
COc1cccc2sc(N(CCCN(C)C)C(=O)C(c3ccccc3)c3ccccc3)nc12 6.31 µM
CC(C)(C)c1cc(CN2CCN(CCC#N)CC2)cc(C(C)(C)C)c1O 17.8 µM
COc1ccc(/C=C(\C#N)c2c[nH]c3ccccc23)cc1 39.8 µM
N/C(=N\OS(=O)(=O)c1cccc([N+](=O)[O-])c1)c1ccncc1 10 µM
O=C1CN(C(=O)COC(=O)C2CC(=O)N(Cc3ccco3)C2)c2ccccc2N1 (centres undefined) 50.1 µM
CC(C)c1ccc(C2CC(=O)N3CN(C4CCCCC4)CSC3=C2C#N)cc1 (centres undefined) 2.24 µM
Cn1c(CC2Sc3ccccc3NC2=O)nnc1SCC(=O)c1ccc(Cl)cc1 (centres undefined) 14.1 µM
CCc1nc(-c2cc(S(=O)(=O)N3CCN(c4ccc(OC)cc4)CC3)ccc2OC)no1 0.631 µM
COC(=O)c1ccc(Sc2ccc(F)cc2)c(N)c1 28.2 µM
COc1cc(C(=S)NCc2ccccc2)cc(Br)c1O 2.51 µM
CN1CCN(c2ccc([N+](=O)[O-])c(Sc3nc4ccccc4[nH]3)c2)CC1 10 µM
CCOc1ccc(N(C(=O)c2snc(C(N)=O)c2N)C(C(=O)NCC2CCCO2)c2c[nH]c3ccccc23)cc1 (centres undefined) 39.8 µM
CCCC1OC23CCCCC2C(C#N)(C#N)C1(C#N)C(=N)O3 (centres undefined) 17.8 µM
CCC(=C/c1sc2ccc3ccccc3c2[n+]1C)/C=C1\Sc2ccc3ccccc3c2N1C 3.16 µM
O=C(CSc1ccc(-c2ccco2)nn1)Nc1cccc(F)c1 15.8 µM
CCOc1cc(C2C(C(=O)c3ccco3)=C(O)C(=O)N2Cc2ccccc2)ccc1O (centres undefined) 44.7 µM
COc1ccccc1OCCNc1cc(N2CCOCC2)ccc1[N+](=O)[O-] 39.8 µM
CCCOc1ccccc1-c1nc(SCCC(=O)O)n[nH]1 11.2 µM
